Inconclusive results are not listed. The source made the active and inactive calls. Calls come from the whole dose curve; as a rule, active = well fitted curve in the direction sought with a large enough effect; inconclusive = small, poorly fitted or top-dose-only effect, or another doubt; inactive = no such curve, though single readings can be large; an effect the other way counts as inactive or inconclusive.
How the values were obtained:
[1] = qHTS of pediatric cancer cell lines to identify multiple opportunities for drug repurposing: Primary screen for U-2 OS cells (AID 1347096); note: nearly all actives have a fitted effect of over 50% in size
In short: (§1)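 Cells (500-1,000/well) in growth media were settled 5 h at 37 degrees C, then given compounds for 48 h. Viability was read as CellTiter-Glo luminescence. Primary runs used MIPE at 11 points (0.78 nM-46 µM) and NPC at 8 points (0.59 nM-46 µM); follow-ups used 11 points.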

[2] = qHTS of pediatric cancer cell lines to identify multiple opportunities for drug repurposing: Primary screen for Saos-2 cells (AID 1347097); note: nearly all actives have a fitted effect of over 40% in size
In short: (§2)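 Plated cells (500-1,000 per well, growth media) were allowed to settle for 5 hours, treated with compound dilutions for 48 hours, then lysed with CellTiter-Glo for 15 min at room temperature before luminescence reading.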

[3] = qHTS of pediatric cancer cell lines to identify multiple opportunities for drug repurposing: Primary screen for SK-N-SH cells (AID 1347098); note: nearly all actives have a fitted effect of over 65% in size
In short: (§3)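 Cells (500-1,000/well) rested 5 h, then received compounds for 48 h; metabolically active cells were measured by CellTiter-Glo luminescence. Final concentrations spanned up to 46 µM (MIPE, 11-point) or 0.59 nM-46 µM (NPC, 8-point) in primary screens, 11-point in follow-ups.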

[4] = qHTS of pediatric cancer cell lines to identify multiple opportunities for drug repurposing: Primary screen for NB1643 cells (AID 1347099); note: nearly all actives have a fitted effect of over 50% in size
In short: as §2

[5] = qHTS of pediatric cancer cell lines to identify multiple opportunities for drug repurposing: Primary screen for LAN-5 cells (AID 1347100)
In short: as §1

[6] = qHTS of pediatric cancer cell lines to identify multiple opportunities for drug repurposing: Primary screen for Rh18 cells (AID 1347102); note: nearly all actives have a fitted effect of over 65% in size
In short: as §1

[7] = qHTS of pediatric cancer cell lines to identify multiple opportunities for drug repurposing: Primary screen for RD cells (AID 1347104); note: nearly all actives have a fitted effect of over 55% in size
In short: as §2

[8] = qHTS of pediatric cancer cell lines to identify multiple opportunities for drug repurposing: Primary screen for MG 63 (6-TG R) cells (AID 1347105); note: nearly all actives have a fitted effect of over 50% in size
In short: as §2

[9] = qHTS of pediatric cancer cell lines to identify multiple opportunities for drug repurposing: Primary screen for control Hh wild type fibroblast cells (AID 1347106); note: nearly all actives have a fitted effect of over 55% in size
In short: as §1

[10] = qHTS of pediatric cancer cell lines to identify multiple opportunities for drug repurposing: Primary screen for Rh30 cells (AID 1347107); note: nearly all actives have a fitted effect of over 75% in size
In short: as §1

[11] = qHTS of pediatric cancer cell lines to identify multiple opportunities for drug repurposing: Confirmatory screen for SK-N-MC cells (AID 1347111);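 note: cells exposed to compound for 48 h before the readout; nearly all actives have a fitted effect of over 70% in size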
In short: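 Metabolically active cells were quantified by ATP-dependent luminescence (CellTiter-Glo, 15 min at room temperature) following 48 h treatment. Cells had been plated at 500-1,000 per well and settled for 5 h beforehand.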

[12] = qHTS of pediatric cancer cell lines to identify multiple opportunities for drug repurposing: Confirmatory screen for BT-12 cells (AID 1347112); note: nearly all actives have a fitted effect of over 55% in size
In short: as §1

[13] = qHTS of pediatric cancer cell lines to identify multiple opportunities for drug repurposing: Confirmatory screen for NB-EBc1 cells (AID 1347115);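 note: cells exposed to compound for 48 h before the viability read; nearly all actives have a fitted effect of over 45% in size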
In short: as §1

[14] = qHTS of pediatric cancer cell lines to identify multiple opportunities for drug repurposing: Primary screen for OHS-50 cells (AID 1347103); note: nearly all actives have a fitted effect of over 40% in size
In short: as §3

[15] = qHTS of pediatric cancer cell lines to identify multiple opportunities for drug repurposing: Primary screen for Rh41 cells (AID 1347108); note: nearly all actives have a fitted effect of over 70% in size
In short: as §2

[16] = qHTS of pediatric cancer cell lines to identify multiple opportunities for drug repurposing: Confirmatory screen for A673 cells (AID 1347110);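 note: cells exposed to compound for 48 h before the viability read; nearly all actives have a fitted effect of over 65% in size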
In short: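 Viability was read as ATP luminescence (CellTiter-Glo) after 48 h of compound exposure at 37 C in A673 cells seeded at 500-1,000/well. Titrations reached 46 uM final, with 11 points in the confirmatory screen. Concentration-response curves were fitted directly.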

[17] = qHTS of pediatric cancer cell lines to identify multiple opportunities for drug repurposing: Confirmatory screen for LAN-5 cells (AID 1347113); note: nearly all actives have a fitted effect of over 65% in size
In short: as §1

[18] = qHTS of pediatric cancer cell lines to identify multiple opportunities for drug repurposing: Primary screen for BT-12 cells (AID 1347101); note: nearly all actives have a fitted effect of over 25% in size
In short: as §3

[19] = qHTS of pediatric cancer cell lines to identify multiple opportunities for drug repurposing: Confirmatory screen for NB1643 cells (AID 1347109); note: nearly all actives have a fitted effect of over 45% in size
In short: as §1

[20] = qHTS of pediatric cancer cell lines to identify multiple opportunities for drug repurposing: Confirmatory screen for DAOY cells (AID 1347114); note: nearly all actives have a fitted effect of over 65% in size
In short: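 Viability measured as metabolically active cells via CellTiter-Glo luminescence following 48 hours of compound exposure, 11-point dilutions in confirmatory testing. 500-1,000 cells/well plated 5 hours before dosing; controls were DMSO and 2.3 µM bortezomib.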

Measured: Potency
Potency is the fitted concentration of half-maximal effect.

C=CC(=O)N1CCC[C@@H](n2nc(-c3ccc(Oc4ccccc4)cc3)c3c(N)ncnc32)C1
inactive: [1] | [9] | [12]
active: [2] 11.8 µM | [3] 12.1 µM | [4] 2.35 µM | [5] 16.6 µM | [6] 18.7 µM | [7] 33.2 µM | [8] 23.5 µM | [10] 11.8 µM | [11] 5.85 µM | [13] 9.27 µM

CC(C)(C)NC(=O)[C@H]1CN(Cc2cccnc2)CCN1C[C@@H](O)C[C@@H](Cc1ccccc1)C(=O)N[C@H]1c2ccccc2C[C@H]1O
inactive: [1] | [9] | [16] | [12] | [17] | [13]
active: [2] 18.7 µM | [3] 15.2 µM | [4] 1.05 µM | [14] 19.3 µM | [7] 1.48 µM | [15] 3.72 µM

COc1cc(C)c(Sc2cnc(NC(=O)c3ccc(CNC(C)C(C)C)cc3)s2)cc1C(=O)N1CCN(C(C)=O)CC1 (stereo not given)
active: [3] 12.1 µM | [5] 2.64 µM | [18] 24.3 µM | [8] 11.8 µM | [10] 8.33 µM | [15] 2.64 µM
inactive: [1] | [2]

CCCNC(=O)Nc1ccc(Oc2ncnc3cc(OC)c(OC)cc23)cc1Cl
inactive: [1] | [2] | [3] | [4] | [18] | [6] | [14] | [7] | [9] | [10] | [15]

C1Cc2[nH]nc(-c3nn[nH]n3)c2C1
inactive: [1] | [2] | [3] | [5] | [18] | [6] | [14] | [8] | [9] | [10] | [15]

Nc1cccc(-c2cc3c(Oc4cccc(O)c4)ncnc3[nH]2)c1
active: [2] 1.87 µM | [3] 3.04 µM | [4] 20.9 µM | [5] 11.8 µM | [6] 11.8 µM | [7] 9.35 µM | [15] 5.9 µM
inactive: [1] | [9]

CCCCc1nc2cc(C=CC(=O)NO)ccc2n1CCN(CC)CC
active: [1] 0.743 µM | [2] 0.0296 µM | [3] 3.41 µM | [5] 0.0833 µM | [18] 0.193 µM | [6] 0.0148 µM | [7] 2.09 µM | [8] 3.72 µM | [9] 16.6 µM | [15] 0.935 µM | [19] 1.31 µM | [16] 2.08 µM | [11] 1.04 µM | [12] 4.14 µM | [17] 1.04 µM | [20] 2.33 µM | [13] 3.29 µM

Nc1nc(Nc2ccc(S(N)(=O)=O)cc2)nn1C(=O)c1c(F)cccc1F
inactive: [1] | [6] | [10]
active: [2] 13.2 µM | [3] 8.57 µM | [18] 13.7 µM | [14] 9.68 µM | [7] 11.8 µM | [15] 14.8 µM

CN(C)CC(C)(C)CNc1nn2c(-c3ccccc3)nnc2cc1C1CCC1
inactive: [1] | [9] | [10] | [19] | [12] | [17] | [20] | [13]
active: [2] 5.9 µM | [3] 1.21 µM | [4] 0.935 µM | [5] 0.418 µM | [14] 1.37 µM | [8] 2.96 µM | [11] 20.8 µM

COc1cc(C(=O)N2CCC(N3CCN(C)CC3)CC2)ccc1Nc1ncc2c(n1)N(C)c1ccccc1C(=O)N2C
inactive: [1]
active: [2] 10.5 µM | [3] 21.5 µM | [4] 9.35 µM | [5] 5.26 µM | [6] 11.8 µM | [7] 14.8 µM | [8] 9.35 µM | [15] 9.35 µM

CCN(CC)CCNC(=O)c1ccc2nc(-c3ccccc3)c(-c3ccc(CN4CCC(n5c(=O)[nH]c6ccccc65)CC4)cc3)nc2c1
active: [1] 3.72 µM | [2] 6.62 µM | [3] 27.1 µM | [5] 5.9 µM | [6] 2.35 µM | [14] 3.43 µM | [7] 3.32 µM | [8] 7.43 µM | [9] 9.35 µM | [10] 18.7 µM | [15] 10.5 µM

CS(=O)(=O)c1ccc(-c2cnc(N)c(C(=O)Nc3ccccc3)n2)cc1
inactive: [1] | [2] | [3] | [4] | [18] | [6] | [7] | [8] | [9] | [15]

Cn1cc(-c2[nH]c3cc(NC(=O)[C@H](N)C4CCCCC4)cc4c3c2C=NNC4=O)cn1
inactive: [18]
active: [1] 11.8 µM | [2] 4.69 µM | [3] 19.2 µM | [5] 1.48 µM | [14] 1.22 µM | [7] 14.8 µM

Cn1cc(-c2ccncc2)c(-c2ccc(OCc3ccc4ccccc4n3)cc2)n1
inactive: [1] | [3] | [6] | [8] | [9]
active: [2] 11.8 µM

COc1cc2c(Oc3ccc4[nH]c(C)cc4c3F)ncnc2cc1OCCCN1CCCC1
active: [2] 29.6 µM | [3] 7.64 µM | [5] 20.9 µM | [18] 24.3 µM | [6] 18.7 µM | [14] 30.6 µM | [7] 26.4 µM | [8] 23.5 µM | [9] 26.4 µM | [10] 23.5 µM | [15] 18.7 µM
inactive: [1]

Source: PubChem BioAssay (NCATS)
